Active and inactive are the calls of the source.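 How the source made its calls: active means average half-effect concentration of 10 µM or less in every one of the four cell panels; inactive means the rest.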

This assay deals with H9c2. Briefly: cardiomyocyte survival under oxidative or metabolic stress – cell-based, panel, H9c2 and HL-1, H2O2, 2-deoxyglucose, ATP luminescence, SAR follow-up (AID 651642). The conditions noted are these: H9c2/HL-1 cardiomyocyte 2-deoxyglucose damage, mean of runs, with 2-deoxyglucose.
Turning to `CCOC(=O)c1cccc(NC(=O)CNC(=O)c2cc(-c3cc(OC)c(OC)c(OC)c3)nc3ccc(C)cc23)c1`, the call was active.

Take `COC(=O)CNC(=O)c1cc(-c2cc(OC)c(OC)c(OC)c2)nc2ccccc12`: the compound was called inactive. The entry for `COc1cc(-c2cc(C(=O)NCC(=O)Nc3ccc(C(C)=O)cc3)c3cc(F)ccc3n2)cc(OC)c1OC` is “inactive”.

Take `CCOC(=O)c1ccccc1NC(=O)c1cc(-c2cc(OC)c(OC)c(OC)c2)nc2ccccc12`: the call was inactive. The entry for `COc1ccc2c(c1OC)C(=O)N1c3ccccc3C(=O)N(Cc3ccc(C)cc3C)C21` (configuration not stated) is “inactive”; for `COc1cc(-c2cc(C(=O)Nc3cccc(C(C)=O)c3)c3cccc(Cl)c3n2)cc(OC)c1OC` it is “inactive”; for `COC(=O)CNC(=O)c1cccc(NC(=O)c2cc(-c3cc(OC)c(OC)c(OC)c3)nc3ccccc23)c1` it is “active”. On to `CCOC(=O)c1cccc(NC(=O)CNC(=O)c2cc(-c3cc(OC)c(OC)c(OC)c3)nc3ccc(OC)cc23)c1`, for which the outcome was active. The result for `COc1cc(-c2cc(C(=O)NCC(=O)O)c3ccccc3n2)cc(OC)c1OC` reads “inactive”; that for `COc1ccc2c(c1OC)C(=O)N1c3ccccc3C(=O)N(Cc3cccc(F)c3)C21` (configuration not stated), “inactive”; that for `COc1cc(-c2cc(C(=O)Nc3cccc(C(C)=O)c3)c3cc(F)ccc3n2)cc(OC)c1OC`, “inactive”. The entry for `COc1ccc2nc(-c3cc(OC)c(OC)c(OC)c3)cc(C(=O)NCC(=O)Nc3ccc(C(C)=O)cc3)c2c1` is “active”; for `COc1cc(-c2cc(C(=O)NCC(=O)Nc3cccc(C(C)=O)c3)c3ccccc3n2)cc(OC)c1OC` it is “active”; for `COc1cc(-c2cc(C(=O)NCC(=O)Nc3cccc(C(C)=O)c3)c3cccc(Cl)c3n2)cc(OC)c1OC` it is “inactive”. The entry for `COc1cccc(CNC(=O)CNC(=O)c2cc(-c3cc(OC)c(OC)c(OC)c3)nc3ccccc23)c1` is “inactive”. Consider `COc1ccccc1CN1C(=O)c2ccccc2N2C(=O)c3c(ccc(OC)c3OC)C12` (configuration not stated), for which the outcome was inactive. The entry for `COc1ccc2c(c1OC)C(=O)N1c3ccccc3C(=O)N(Cc3ccncc3)C21` (configuration not stated) is “inactive”; for `CCOC(=O)c1cccc(NC(=O)c2cc(-c3cc(OC)c(OC)c(OC)c3)nc3ccccc23)c1` it is “inactive”; for `COc1cc(-c2cc(C(=O)NCC(=O)Nc3cccc(C(C)=O)c3)c3cc(Br)ccc3n2)cc(OC)c1OC` it is “active”. The result for `COc1cc(-c2cc(C(=O)Nc3cccc(C(C)=O)c3)c3cc(Br)ccc3n2)cc(OC)c1OC` reads “inactive”; that for `CCOC(=O)c1cccc(NC(=O)CNC(=O)c2cc(-c3cc(OC)c(OC)c(OC)c3)nc3c(Cl)cccc23)c1`, “inactive”. The entry for `COc1ccc2c(c1OC)C(=O)N1c3ccccc3C(=O)N(Cc3cccc(C)c3)C21` (configuration not stated) is “inactive”.

For `CCOC(=O)c1cccc(NC(=O)CNC(=O)c2cc(-c3cc(OC)c(OC)c(OC)c3)nc3ccc(F)cc23)c1`, the result was active. On to `COc1ccc2c(c1OC)C(=O)N1c3ccccc3C(=O)N(Cc3ccccc3)C21` (configuration not stated), for which the call was inactive. `CCNC(=O)c1cccc(NC(=O)c2cc(-c3cc(OC)c(OC)c(OC)c3)nc3ccccc23)c1`: the compound was called inactive. The entry for `COc1ccc2nc(-c3cc(OC)c(OC)c(OC)c3)cc(C(=O)NCC(=O)Nc3cccc(C(C)=O)c3)c2c1` is “active”.

With `COc1ccc2nc(-c3cc(OC)c(OC)c(OC)c3)cc(C(=O)Nc3cccc(C(C)=O)c3)c2c1`, the compound was called inactive. The entry for `CCOC(=O)c1cccc(NC(=O)CNC(=O)c2cc(-c3cc(OC)c(OC)c(OC)c3)nc3ccc(Br)cc23)c1` is “active”. The entry for `CCOC(=O)c1cccc(NC(=O)c2cc(-c3cc(OC)c(OC)c(OC)c3)nc3ccc(F)cc23)c1` is “inactive”; for `COc1cc(-c2cc(C(=O)Nc3cccc(C(=O)N(C)C)c3)c3ccccc3n2)cc(OC)c1OC` it is “inactive”. The result for `CCOC(=O)c1cccc(NC(=O)c2cc(-c3cc(OC)c(OC)c(OC)c3)nc3ccc(OC)cc23)c1` reads “inactive”; that for `COc1ccc2c(c1OC)C(=O)N1c3ccccc3C(=O)N(Cc3ccccn3)C21` (configuration not stated), “inactive”.

For the origin of these results see PubChem BioAssay AID651642 (Sanford-Burnham Center for Chemical Genomics, 2012).
